Pf apPOL block: Pf-apPOL DNA polymerase inhibition. 210,000 tested, 0.25% active. inhibition, % at 10 µM. Recombinant Pf-apPOL, molecular beacon fluorescence, 1.5 h. AID 1794808
mHTT-CaM PPI inh: disrupts binding of mutant huntingtin to calmodulin; inhibition, % at 15 µM; 190,000 tested, 3.6% active; AID 1671202; P42858; AlphaScreen His-mHTT/GST-CaM binding, luminescence;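 also: 0% = both proteins with DMSO and 100% = one protein alone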
Active calls of the source: *; i = inactive; nt = no result given. The entries come from a sample that favours hits as a whole. Rule as the data show it: active = inhibition above about 50%; inactive = the rest.

SMILES	Pf apPOL block	mHTT-CaM PPI inh
Cc1cccc(C)c1OCC(=O)Nc1nc2ccccc2s1	-6	-21
CCN1CCN(C2=NCCN2C(=O)c2ccc(N(C)C)cc2)CC1	1	-2
CC(=O)c1cc(C#N)c(SCC(=O)c2ccc(Cl)cc2)nc1C	4	-6
CSc1nnc2c3cc(Br)ccc3n(C)c2n1	1	-2
CC(=O)c1ccc(S(=O)(=O)N2CCCC(C)(C(=O)NCc3ccc(F)cc3)C2)cc1 (stereo not drawn)	2	6
CSc1ccc(NC(=O)N2CCc3c(c(-c4nc(C)no4)nn3C)C2)cc1	-2	36
CCC(=O)NCc1nc2c(n1C)CN(C(=O)c1ccc(F)cc1F)CC2	2	5
O=C(CSc1nc2sc3c(c2c(=O)n1-c1ccccc1)CCCC3)NC1CCCC1	-8	1
COc1ccc(-c2cn3c(C(=O)NCc4cccs4)csc3n2)cc1	-3	10
Cc1cc(F)ccc1NC(=O)Cc1nc(-c2ccccn2)n[nH]1	-12	99*
Cc1ccc(C2C=C(c3cccc(Br)c3)Nc3ncnn32)cc1 (stereo not drawn)	-8	14
Cc1[nH]c2ccccc2c1-c1csc(-c2cccnc2)n1	0	33
COc1ccc(-c2cc3ccc(O)c(CN4CCCCCC4)c3oc2=O)cc1OC	-5	-3
Cc1ccc(-c2cc(-c3ccccc3)cc(-c3ccc(C)cc3)n2)cc1	-2	nt
CCN1CCN(CC(=O)N2N=C(c3ccccc3Cl)CC2c2cccn2C)CC1 (stereo not drawn)	-3	82*
OC[C@@H]1[C@@H](c2ccc(F)cc2)C(c2ccccc2)=NN1c1ccccc1	-4	89*
Cc1ccc(C(=O)N2CCN(c3nc(CN4CCOCC4)cs3)CC2)cc1C	3	9
COc1ccc(C)cc1NC(=O)C1CCN(c2cc(C(=O)N3CCCC3)ccn2)CC1	3	15
CCCC(=O)NC(c1cccc([N+](=O)[O-])c1)c1ccc2cccnc2c1O (stereo not drawn)	-4	99*
O=C(Nc1nccs1)c1ccc2nc(-c3ccco3)c(-c3ccco3)nc2c1	2	93*
CC12CC(NC(=O)N1Cc1ccccc1)c1cc(Br)ccc1O2 (stereo not drawn)	3	10
O=c1[nH]c(/C=C/c2ccc(Cl)cc2)nc2ccccc12	-2	-1
Clc1cccc(Oc2cc(N3CCOCC3)ncn2)c1	-7	-18
O=C(O)c1cc(Nc2c([N+](=O)[O-])c(=O)oc3ccccc23)ccc1O	-5	5
O=C1CN(S(=O)(=O)c2ccc3[nH]c4c(c3c2)CCCC4)c2ccccc2N1	5	74*
SMILES	Pf apPOL block	mHTT-CaM PPI inh
COc1ccc(NC(=S)NC(=O)c2ccc3nonc3c2)cc1	1	nt
Cc1cccc(NC(=O)Cn2ccc3c(=O)[nH]ccc32)c1C	54*	13
CCCOc1ccccc1/C=C1\C(=O)Nc2ccc(Br)cc21	5	97*
Cc1ccc(CN2CCCn3nc(C(=O)NCCN4CCCCC4)cc3C2=O)cc1	-4	-4
N=C1S/C(=C\c2ccccc2)C(=O)N1c1ccc(F)cc1	2	0
Cc1cc(OCC(=O)NC(C)C)ccc1Cl	2	90*
Cc1c(N=Cc2cc([N+](=O)[O-])c(Cl)cc2Cl)c(=O)n(-c2ccccc2)n1C	-1	0
Fc1ccc(C2Nc3ccc(F)cc3C3C=CCC32)cc1 (stereo not drawn)	-1	94*
O=C(c1cccc(N2CCNC(c3ccccc3)C2)n1)N1CCOCC1 (stereo not drawn)	-10	-7
O=[N+]([O-])/C=C/c1ccc(-c2ccc(Cl)cc2)o1	4	84*
CC1=C(C#N)C(=O)N(CC(C)O)C(=O)/C1=C\c1ccc(-c2ccc(Cl)cc2)o1 (stereo not drawn)	-13	22
COc1cccc2sc(=NC(=O)c3cccc([N+](=O)[O-])c3)n(C)c12	-9	2
Cc1ccc([C@H]2C[C@@H](n3cc(C4CC4)nn3)[C@H](O)CN2Cc2cccs2)cc1	-1	32
CNC(=O)N1CCC2(CC1)Nc1cc(F)ccc1-n1cccc12	4	36
CCOc1cc(/C=C/c2ccc3cccc(O)c3n2)ccc1O	-7	48
COc1cccc(C(=O)N2CCN(CC(=O)c3ccco3)CC2)c1	-4	-15
CCN(CC)C(=O)CC[C@H]1CC[C@]2(CCCN(Cc3ccc(Br)cc3)C2)O1	0	9
O=C(NCc1ccccn1)C(=O)Nc1cccc(C(F)(F)F)c1	-4	-2
CCCCn1c(-c2ccc(S(=O)(=O)N3CCOCC3)cc2)csc1=Nc1ccccc1	-5	12
COc1ccc(O)c(-c2cc(-c3ccccc3C)[nH]n2)c1	7	69*
Cc1cc(C2C(C#N)=C(N)N(c3ccc([N+](=O)[O-])cc3)C3=C2C(=O)CC(C)(C)C3)c(C)s1 (stereo not drawn)	-5	15
CCOC(=O)N1CCC2(CC1)N=C(c1cc(Cl)ccc1O)CC(c1ccccc1)N2 (stereo not drawn)	-5	40
Cc1ccc(-c2nc(C(=O)NCc3ccccc3Cl)cs2)n1C	0	59*
CC1=NN(c2ccccc2)C(=O)/C1=C/c1ccc(-c2ccccc2Cl)o1	-2	8
O=[N+]([O-])c1cc2c(cc1C=Nc1ccc(I)cc1)OCO2	-2	64*
SMILES	Pf apPOL block	mHTT-CaM PPI inh
CN1CCC(N2CCN(C(=O)c3cc4cn(C5CCCC5)cc4s3)CC2)CC1	-3	30
CCn1ccc(C(=O)N2CCCC2c2nc(-c3cccc(C(F)(F)F)c3)no2)n1 (stereo not drawn)	7	88*
COc1cccc(C2=NN3C(C2)c2cccc(OC)c2OC3c2cc(OC)c(OC)c(OC)c2)c1 (stereo not drawn)	-22	48
COc1cccc(CNc2ccc3c(c2)ncn3-c2ccccc2)c1OC	-1	48
COc1cccc(/C=C2\CCC3=C2OC(N)=C(C#N)C3c2cccc(OC)c2)c1 (stereo not drawn)	-1	78*
COc1ccc(-c2csc(=Nc3ccc(F)cc3)n2CCO)cc1F	-2	53*
CCN(CC)CCSc1nc2ccc(OC)cc2[nH]1	5	26
COc1ccccc1C1CC(c2ccc(Br)cc2)=NN1C(=O)c1cccnc1 (stereo not drawn)	-3	53*
CCOc1ccc(NC2=CC(=NS(=O)(=O)c3ccc(F)cc3)c3ccccc3C2=O)cc1	-5	67*
O=C(Nc1ccc(N2CCOCC2)cc1)c1cccc([N+](=O)[O-])c1	-1	2
O=C(CNc1ccccc1Cl)c1ccccc1	1	100*
C=C(C)Cn1c(C(=O)NCC2CCCO2)cc2sc(C)cc21 (stereo not drawn)	-13	8
Cc1nc2cc(NC(=O)Cc3csc(NC(=O)C4CCCC4)n3)ccc2s1	-10	-18
O=C(C(=CN1CCCC1)c1nnnn1-c1ccccc1)c1ccccc1	-8	nt
CCOc1ccc(NC(=O)C2CCCN(c3nccnc3Oc3ccccc3)C2)cc1 (stereo not drawn)	-5	-12
CCC(=NOc1ccc(C(F)(F)F)cc1[N+](=O)[O-])c1ccc(-c2ccccc2F)cc1	-5	nt
CCCn1cc(S(=O)(=O)Nc2ccc(Cl)cc2F)c2cccnc21	13	39
COc1ccc(C2=NN3C(C2)c2cc(Br)ccc2OC32C(=O)Nc3ccccc32)cc1 (stereo not drawn)	-3	100*
NC(=O)c1ccc(NC(=O)C2CC(=O)N(CCc3c[nH]c4ccc(Cl)cc34)C2)cc1 (stereo not drawn)	1	100*
CC(C)(C)NC(=O)C1CC2CCCCC2CN1C(=O)COc1ccc(Cl)cc1Cl (stereo not drawn)	-5	nt
CC(=O)Nc1c(C)cc(C)cc1[N+](=O)[O-]	-6	-5
c1ccc(C2=NC(c3ccccc3)(c3ccccc3)c3ccccc3N2)cc1	nt	61*

Compound activity as filed in PubChem BioAssay.
